This passage reports fluorescence fold increase results from PubChem BioAssay AID709 (SRMLSC, 2007).

The campaign covered roughly 65,000 compounds. About 3,600 (5.5%) were called active. The list comes from a sample in which actives are over-represented; it also holds similar structures and randomly drawn compounds. A number with no mark means an inactive call.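 Rule for the calls: active = at 10 µM, mean starting fluorescence two-fold or more over control wells; inactive = the rest.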

The assay can be described thus: intrinsic fluorescence of library compounds, ex339/em460 – biochemical, MLSMR library, data from DPM-DC assay, artefact control, profiling panel (AID 709).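 Note: signal is the first read of a kinetic run.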 Conditions: compound autofluorescence, ex339/em460 nm, NADH buffer; at 10 µM; active compounds read high; 1 = no-compound wells, NADH background.
On to `CN1c2ccccc2-c2nc3ccccc3n2C1c1ccco1` (stereo not given), for which the fluorescence fold increase was 2.31 (active).

Take `CC1Cc2cc(/C(O)=C3\C(=O)C(=O)N(CCN4CCOCC4)C3c3ccccc3F)ccc2O1` (stereo not given): the fluorescence fold increase was 1.11.

Turning to `Cc1ccc2[nH]c3c(c2c1)CN(C(=O)CN1CCN(c2ccccc2)CC1)CC3`, the fluorescence fold increase was 1.21.

`Cn1cccc1C1(C(F)(F)F)NCCNC1=O` (stereo not given): the fluorescence fold increase was 1.11.

Consider `c1coc(CNc2ncnc3ccccc23)c1`, for which the fluorescence fold increase was 1.1.

Turning to `COc1ccc(OC)c2c1sc(=NC(=O)CN1C(=O)CCC1=O)n2C`, the fluorescence fold increase was 1.13.

For `c1ccc(-c2oc3ncnc(N4CCOCC4)c3c2-c2ccccc2)cc1`, the fluorescence fold increase is 2.38 (active).

`O=C(CCn1c(=S)[nH]c2ccccc2c1=O)NCCCN1CCCC1=O`: the fluorescence fold increase was 0.98.

`O=C1NC2(CCCCC2)N=C1c1ccccc1`: the fluorescence fold increase is 1.08.

As for `CCOC(=O)CSc1nnc(NC(=O)c2cccc(S(=O)(=O)N3CCCCC3)c2)s1`, the fluorescence fold increase was 1.

As for `C#CCNc1nc(C(C)C)nc2c1nnn2Cc1ccccc1F`, the fluorescence fold increase is 1.04.

Consider `CCCC(=O)N1c2ccccc2NC2=C(C(=O)CCC2)C1c1ccc(F)cc1` (stereo not given), for which the fluorescence fold increase is 1.08.

On to `CCCOc1ccc(CN(CCO)CCO)cc1C(=O)OC`, for which the fluorescence fold increase was 1.07.

For `CC(C)Cc1nc(N2CCOCC2)c(C#N)c2c1CCC2`, the fluorescence fold increase was 1.97.

`COC(=O)C(CC(=O)Nc1cc(C)ccc1C)Nc1ccccc1OC` (stereo not given): the fluorescence fold increase is 1.02.

Regarding `O=c1c(-c2ccc3c(c2)OCCO3)c(C(F)(F)F)oc2cc(O)cc(O)c12`, the fluorescence fold increase is 1.07.

With `Cc1ccc(S(=O)(=O)Nc2ccc3ncccc3c2)cc1`, the fluorescence fold increase is 1.18.

Regarding `COCCn1nnnc1C(c1cc2ccc(OC)cc2[nH]c1=O)N1CCc2ccccc2C1` (stereo not given), the fluorescence fold increase was 1.12.

On to `O=C(Nc1cnn(Cc2ccc(Cl)cc2)c1)C1CCCC1`, for which the fluorescence fold increase is 1.03.

For the compound `CC1(C)CN=C(N2CCN(c3ncnc4sc5c(c34)CCCC5)CC2)S1`, the fluorescence fold increase was 1.03.

On to `CCOC(=O)/C=c1\s/c(=C\c2ccccc2OC)c(=O)n1CC(=O)N1CCOCC1`, for which the fluorescence fold increase was 1.14.

As for `Cn1c(C(=O)NCCCN2CCCCC2)cc2sccc21`, the fluorescence fold increase was 1.19.

For `O=C(CSc1nnnn1C1CCCC1)Nc1ccc2c(c1)OCCO2`, the fluorescence fold increase is 1.11.

For the compound `CCCC(=O)Nc1cccc(-c2cn3ccsc3n2)c1`, the fluorescence fold increase is 1.09.

On to `COc1ccc(C2CC(c3ccc(C)cc3)Nc3nc(N)nn32)cc1` (stereo not given), for which the fluorescence fold increase was 1.09.

Take `N#Cc1c(N)n(CCOC(=O)c2ccc(Cl)cc2)c2nc3ccccc3nc12`: the fluorescence fold increase is 2.28 (active).

For `N#Cc1c2c(c(-c3ccccc3)[nH]c1=O)CCCC2`, the fluorescence fold increase is 1.02.

On to `COc1cc(C2C(C#N)=C(N)Oc3n[nH]c(-c4ccccn4)c32)cc(OC)c1OC` (stereo not given), for which the fluorescence fold increase is 1.09.

With `O=C1CCCN1CCCNc1ncnc2c1[nH]c1ccccc12`, the fluorescence fold increase is 2.27 (active).

As for `O=C(C1CCC(C(=O)N2CCCC2)CC1)N1CCCC1` (stereo not given), the fluorescence fold increase was 1.02.

For `Cc1ccc(C2c3c(oc4ccc(C)cc4c3=O)C(=O)N2CCCN2CCOCC2)cc1` (stereo not given), the fluorescence fold increase was 1.09.

In the case of `O=C(CSc1nc2c(cnn2-c2ccc(F)cc2)c(=O)[nH]1)N1CCCCCC1`, the fluorescence fold increase was 1.11.

For the compound `O=c1cc(-c2ccccc2)nc(N2CCCCC2)[nH]1`, the fluorescence fold increase was 1.26.

For `Cc1nc(Nc2ccc3c(c2)OCCO3)c2nnn(Cc3ccccc3Cl)c2n1`, the fluorescence fold increase was 2.39 (active).

For `O=S(=O)(O)CCN1CCOCC1`, the fluorescence fold increase was 1.15.

As to `Cc1nonc1NC(=O)c1ccccc1Br`, the fluorescence fold increase was 1.01.

Take `COc1ccccc1N1CCN(C(=O)c2cn(-c3ccccc3)nc2-c2cccnc2)CC1`: the fluorescence fold increase was 1.12.

Consider `Cc1cc(C)c2c(n1)nn1c(-n3ccnc3)cc(C)nc21`, for which the fluorescence fold increase was 3.27 (active).

For `COc1cc(CO)c(C2(CO)CCCC2)cc1OC`, the fluorescence fold increase is 1.08.

For `CCOC(=O)c1ccc(NC(=O)CSc2ncccn2)cc1`, the fluorescence fold increase was 1.02.

In the case of `CCOC(=O)CCc1c(C)c(C#N)c2[nH]c3ccccc3n2c1=O`, the fluorescence fold increase was 2.29 (active).

In the case of `COc1ccccc1N1CCN(C(=O)c2cc3c(-c4ccc(Cl)cc4)nn(C)c3s2)CC1`, the fluorescence fold increase was 1.07.

As to `COc1ccc(-c2ccnc(SCC(=O)N3CCOCC3)n2)cc1`, the fluorescence fold increase is 1.54.

For the compound `COc1ccc(-c2cc3ccc(OCc4nn[nH]n4)cc3oc2=O)cc1`, the fluorescence fold increase was 3.01 (active).

Turning to `Cc1ccc(C(c2nnnn2CS(=O)(=O)c2ccc(C)cc2)N2CCC(C(N)=O)CC2)cc1` (stereo not given), the fluorescence fold increase is 1.03.

For the compound `O=C(c1ccccc1-c1ccccc1)N1CCOCC1`, the fluorescence fold increase is 0.82.

For `COCc1nnc(NC(=O)CS(=O)(=O)Cc2ccccc2)s1`, the fluorescence fold increase is 1.1.

On to `COc1ccc(-c2nnc(SC(C)C#N)o2)cc1` (stereo not given), for which the fluorescence fold increase was 1.08.

Turning to `O=P(c1ccc2c(c1)OCCO2)(N1CCOCC1)N1CCOCC1`, the fluorescence fold increase was 1.13.

Turning to `O=C(N1CCOCC1)N(Cc1ccccc1)c1ccccn1`, the fluorescence fold increase is 1.08.

Take `COc1ccccc1CNC(=O)Cn1cc2c(n1)CCCC2`: the fluorescence fold increase is 1.13.

Take `O=C(c1c(Cl)nc2sccn12)N1CCCc2ccccc21`: the fluorescence fold increase was 1.

Take `COC(=O)COc1ccc(S(=O)(=O)Nc2ccc(NC(C)=O)cc2)cc1`: the fluorescence fold increase is 1.1.

As for `CCc1c(C)nc2cc(-c3cccs3)[nH]n2c1=O`, the fluorescence fold increase is 2.07 (active).

For the compound `O=C(NCCN1CCOCC1)[C@H](Cc1ccccc1)N1C(=O)c2ccccc2C1=O`, the fluorescence fold increase is 2.12 (active).

On to `COCCCNC(=O)CSc1nc2ccc(N3CCOCC3)cc2c(=O)n1CCc1ccccc1`, for which the fluorescence fold increase is 2.61 (active).

With `CCc1nc(Nc2ccc3nccnc3c2)c2oc3ccccc3c2n1`, the fluorescence fold increase was 2.54 (active).

As to `COC(=O)C(NC(C)=O)(Nc1nc2c(s1)CCCC2)C(F)(F)F` (stereo not given), the fluorescence fold increase is 1.04.

Take `CCOC(=O)c1ccc(CS(=O)c2ccc(Cl)cc2)o1` (stereo not given): the fluorescence fold increase was 1.02.

On to `Cc1ccc2nc(-c3ccc(SCC(=O)Nc4cc(C)on4)nc3)[nH]c2c1`, for which the fluorescence fold increase was 3.38 (active).

Consider `CC12CCC(C(=O)N(CCC#N)CCC#N)(CC1=O)C2(C)C` (stereo not given), for which the fluorescence fold increase was 1.07.

Turning to `CCOc1ccc2[nH]c(=O)c(CN(Cc3nnnn3Cc3ccccc3)CC3CCCO3)cc2c1` (stereo not given), the fluorescence fold increase is 2.24 (active).

For `CC(=O)Cc1nsc(NC(=O)c2ccc(COc3ccc(C)cc3)o2)n1`, the fluorescence fold increase is 1.06.

`CN1CCN(Cc2nc3c(c(=O)n(C)c(=O)n3C)n2Cc2cccc3ccccc23)CC1`: the fluorescence fold increase is 1.12.

Turning to `Cc1cc(C)c(C#N)c(SCc2ccc3c(c2)OCO3)n1`, the fluorescence fold increase is 1.09.
